In ChEMBL document CHEMBL3988442, “University of Dundee, Small-Polar-MMV Screening Library” (2021):

Assays:
[1] = target: T1, Aspartate--tRNA(Asp/Asn) ligase (Mycobacterium tuberculosis (strain ATCC 25618 / H37Rv)) (UniProt P9WFW3); assay: Assay for Asp RNA synthetase-1 from Mycobacterium tuberculosis; format: functional; set-up: scale not given: direction of the effect not stated beside the values; conditions: 30 µM; also: in the data most compounds retested in dose-response had high values
T1 sequence (whole entry): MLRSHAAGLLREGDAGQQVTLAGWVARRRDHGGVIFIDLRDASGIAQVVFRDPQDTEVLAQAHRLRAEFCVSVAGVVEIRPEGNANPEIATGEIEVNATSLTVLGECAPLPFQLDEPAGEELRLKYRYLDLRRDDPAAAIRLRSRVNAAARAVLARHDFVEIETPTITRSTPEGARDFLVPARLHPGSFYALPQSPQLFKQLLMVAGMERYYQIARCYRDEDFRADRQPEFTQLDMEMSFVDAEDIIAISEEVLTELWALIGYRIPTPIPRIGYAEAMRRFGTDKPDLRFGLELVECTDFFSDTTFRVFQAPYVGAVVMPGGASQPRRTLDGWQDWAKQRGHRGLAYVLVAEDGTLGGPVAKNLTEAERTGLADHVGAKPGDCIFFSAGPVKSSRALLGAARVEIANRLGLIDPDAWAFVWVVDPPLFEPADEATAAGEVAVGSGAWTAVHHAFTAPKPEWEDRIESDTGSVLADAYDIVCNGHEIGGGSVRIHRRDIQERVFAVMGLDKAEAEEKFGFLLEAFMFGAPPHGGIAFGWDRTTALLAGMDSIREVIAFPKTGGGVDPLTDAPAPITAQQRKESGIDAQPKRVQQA

[2] = target: Shiga toxin 2 (Escherichia coli O157:H7) (UniProt P09385+P09386); assay: E. coli 0.157:H7 Shiga Toxin SOP - stx2 screening assay; format: functional; set-up: scale not given: direction of the effect not stated beside the values; conditions: 30 µM

Cc1ccccc1-c1cncc(C2CCN(C(=O)CN(C)C)CC2)n1
Percent Effect [1]: 6.8% | Percent Effect [2]: -18.5%

Fc1cccc(N2CCCC3(C2)CN(c2ncccn2)CCO3)c1 (configuration not stated)
Percent Effect [1]: 2.81% | Percent Effect [2]: -2.38%

c1cncc(OCC2CN(Cc3ccco3)Cc3nccn3C2)c1 (configuration not stated)
Percent Effect [1]: -1.34% | Percent Effect [2]: -17.2%

COc1ccc(CN2C[C@H]3CN(c4ccsc4)C(=O)[C@H]3C2)cc1
Percent Effect [1]: 4.05% | Percent Effect [2]: -26.4%

CS(=O)(=O)NCC1CCCN(C(=O)COCC(F)(F)F)C1 (configuration not stated)
Percent Effect [1]: -4.43% | Percent Effect [2]: -24%

CCc1n[nH]c(C2CN(C(=O)c3csnn3)CCO2)n1 (configuration not stated)
Percent Effect [1]: 1.53% | Percent Effect [2]: 10.6%

N#Cc1cccc(N2CC3(CCN(C(=O)c4cccnc4)C3)CC2=O)c1 (configuration not stated)
Percent Effect [1]: 2.09% | Percent Effect [2]: -13.7%

O=C(Cn1nc(-c2cccs2)ccc1=O)N1CCCCCC1
Percent Effect [1]: 1.6% | Percent Effect [2]: -0.139%

CCC1(CC)Cc2ccccc2-c2nc(CN(C)C)nc(O)c21
Percent Effect [1]: 8.36% | Percent Effect [2]: -1.34%

CCC(CC)C(O)CNC(=O)Nc1cc(C)nn1C (configuration not stated)
Percent Effect [1]: -1.77% | Percent Effect [2]: -3.6%

O=C(c1ccc[nH]1)N1CCCC2(CCN(c3ccsc3)C2=O)C1 (configuration not stated)
Percent Effect [1]: 3.37% | Percent Effect [2]: 3.06%

O=C(CNCCn1cccn1)NCC1(c2ccccc2)CC1
Percent Effect [1]: 1.09% | Percent Effect [2]: 13.4%

CN(C)CC(=O)N1Cc2nc(C(=O)NCc3ccncc3)oc2C1
Percent Effect [1]: 4.86% | Percent Effect [2]: -45%

Cc1nn(C)c(N2CCOCC2)c1CNC1CCc2ccccc2C1 (configuration not stated)
Percent Effect [1]: -2.23% | Percent Effect [2]: -3.73%

CC(=O)NCC1CCN(C(=O)c2csc(-c3ccc(C)cc3C)n2)CC1
Percent Effect [1]: 5.3% | Percent Effect [2]: 14%

Cc1ccc(CN(CCCn2ccnc2)Cc2c[nH]cn2)s1
Percent Effect [1]: -4.18% | Percent Effect [2]: -13.7%

CS(=O)(=O)N[C@@H]1CCO[C@]2(CCN(C(=O)c3cnccn3)C2)C1
Percent Effect [1]: 4.35% | Percent Effect [2]: 3.82%

CC1CN(Cc2nccn2C)CCN1c1ccc2nncn2n1 (configuration not stated)
Percent Effect [1]: -6.07% | Percent Effect [2]: -28.7%

COc1cc(C)nc(N2CCN(C(=O)c3ccc[nH]3)CC2)n1
Percent Effect [1]: 1.55% | Percent Effect [2]: 11.2%

CCOc1cccc2c1OCC(C(=O)NS(=O)(=O)c1ccc(Cl)cc1)=C2
Percent Effect [1]: 0.459% | Percent Effect [2]: 17%

O=C(NCCNc1ncccn1)C1CCN(c2ncccn2)CC1
Percent Effect [1]: -0.874% | Percent Effect [2]: 5.72%

Cc1nccc(CN2CC[C@H](Oc3cccc(F)c3)[C@@](C)(O)C2)n1
Percent Effect [1]: -0.368% | Percent Effect [2]: -25.4%

CC(=O)N1CCC(C(=O)NCCN2CCC(C)CC2)CC1
Percent Effect [1]: 0.167% | Percent Effect [2]: 0.682%

CC(=O)N1CCCN(C(=O)NCCc2cc(Cl)cc(Cl)c2)CC1
Percent Effect [1]: -1.44% | Percent Effect [2]: -10%

Cc1noc(-c2ccc(N3CCCC(C(=O)N4CCSCC4)C3)nc2)n1 (configuration not stated)
Percent Effect [1]: -3.39% | Percent Effect [2]: 10.1%

Cc1ccc2cnn(CCC(=O)Nc3c(C)nn(C)c3C)c2c1
Percent Effect [1]: 0.535% | Percent Effect [2]: -34.7%

O=C(CCCn1cncn1)NC1(c2ccccc2)CCC1
Percent Effect [1]: 10.9% | Percent Effect [2]: -17.7%

Cc1ccc(CNC(=O)CCSCc2csc(C)n2)cn1
Percent Effect [1]: -3.37% | Percent Effect [2]: -2.37%

O=C1CCCc2cc(-c3csc(CCN4CCOC4=O)n3)ccc2N1
Percent Effect [1]: -6.83% | Percent Effect [2]: -35.7%

O=C(c1cc[nH]n1)N1CCC(Nc2cccnn2)CC1
Percent Effect [1]: -8.36% | Percent Effect [2]: -20.2%

CCc1cnc(N)nc1NCCN1CCCCC1
Percent Effect [1]: 0.268% | Percent Effect [2]: -30.3%

CC(=O)NCC(=O)N1CCC2(CC1)CN(c1cccnc1)C(=O)CO2
Percent Effect [1]: 2.37% | Percent Effect [2]: -4.09%

O=C(NCCN1CCCCC1)c1nc2ccccc2c(=O)[nH]1
Percent Effect [1]: -1.02% | Percent Effect [2]: -53.5%

CCCc1cc(C(=O)N(C)Cc2cnc3ccccc3n2)n(C)n1
Percent Effect [1]: 8.2% | Percent Effect [2]: -6.99%

CCCNC(=O)N1CCC(Oc2cc(C)ccc2F)(C(=O)O)CC1
Percent Effect [1]: -3.4% | Percent Effect [2]: 8.44%

CC(O)CNCc1ccc(OCc2ccc3c(c2)OCCO3)cc1 (configuration not stated)
Percent Effect [1]: 1.08% | Percent Effect [2]: -37.4%

CCc1nccn1C1CCCN(C(=O)c2ccc3[nH]cnc3c2)C1 (configuration not stated)
Percent Effect [1]: 0.869% | Percent Effect [2]: 11.5%

Cn1cc(CN2CCC3(CC(=O)N(c4ccc5c(c4)OCO5)C3)C2)cn1 (configuration not stated)
Percent Effect [1]: 2.85% | Percent Effect [2]: -15.8%

Cc1ccc(N2CC3(COCCN(Cc4nccs4)C3)OCC2=O)s1 (configuration not stated)
Percent Effect [1]: 7.04% | Percent Effect [2]: -13.5%

NC(=O)C1(CCCc2cccnc2)CCCN(c2ncccn2)C1 (configuration not stated)
Percent Effect [1]: -0.456% | Percent Effect [2]: -4.97%

Cc1cnn(C2CN(CC(=O)Nc3cccnc3)C2)c1
Percent Effect [1]: 3.91% | Percent Effect [2]: 11%

CCCn1[nH]cc/c1=N\C(=O)CN1CCc2c(nc(C(C)C)n2C)C1
Percent Effect [1]: 1.84% | Percent Effect [2]: 1.47%

Fc1cccc(CN2CCC(c3n[nH]c4ncccc34)CC2)c1F
Percent Effect [1]: -3.17% | Percent Effect [2]: -6.18%

CC(C)c1nc2c(n1C)CCN(Cc1nc(-c3cccs3)no1)C2
Percent Effect [1]: -1.02% | Percent Effect [2]: -0.957%

CCn1ccnc1CN1CCCN(C(=O)c2cccc(C#N)c2)CC1
Percent Effect [1]: 0.189% | Percent Effect [2]: -8.53%

c1cnn(-c2ccc(CN3CCOC(Cn4cncn4)C3)cc2)c1 (configuration not stated)
Percent Effect [1]: 4.05% | Percent Effect [2]: 9.62%
